Screening data as filed in PubChem.
Sampled rows, rich in hits. Any-hit rate of the full collection: about 3.9%.
ALR inh: inhibitors of human ALR sulfhydryl oxidase, primary screen, biochemical, H2O2 detection, HRP-luminol luminescence, single point | FAD-linked sulfhydryl oxidase ALR (Homo sapiens), P55789 | purified ALR, DTT oxidation | inhibition, % (no concentration beside the values) | hit rate 3.8% among 290,000;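 active = mean replicate inhibition above about 79%, with every replicate also reaching it, limit read from the data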
Mot1-301 SUMO: yeast Mot1-301 growth rescue at high temperature, primary screen, SUMOylation pathway inhibitor project, S. cerevisiae, ATP luminescence, 38.5C; S. cerevisiae Mot1-301 growth rescue; percent above DMSO median, 100 means doubled; growth rescue, % at 18.8 µM; hit rate 1% among 320,000;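 active = every valid replicate shows activation above 250% relative to neutral control wells; inactive = the rest, any valid replicate at or below 250%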;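 also: OY570 slx delta 5 strain wells were the positive control but not used for scaling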
Casp6 inh: human caspase-6 inhibitors, primary screen, biochemical, VEID-R110 fluorescence, single point, set 2. hit rate 0.53% among 350,000. inhibition, % at 12.5 µM. purified caspase-6, Z-VEID-R110 cleavage fluorescence;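 active = mean inhibition across replicates at least about 35%, with every replicate also reaching that limit, limit read from the data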;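 also: 0% = median of neutral control wells and 100% = no fluorescence left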
NSD2 inh: NSD2 histone methyltransferase inhibitors, primary screen, biochemical, AlphaScreen, single concentration, set 2 | Histone-lysine N-methyltransferase NSD2 (Homo sapiens), O96028 | NSD2 peptide methylation, 120 min | inhibition, % at 12.5 µM | hit rate 0.54% among 310,000 | AID 743445, 2014; in the data active = inhibition above about 50%
CDK5 p35 inh: inhibitors of human CDK5/p35 kinase, primary screen, biochemical, single concentration. AID 488839, 2010. hit rate 0.01% among 330,000. Cyclin-dependent kinase 5 (Homo sapiens) + Cyclin-dependent kinase 5 activator 1 (Homo …. inhibition, % at 10 µM. Recombinant CDK5/p35, ADP-Glo luminescence, 60 min;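 active = highest replicate inhibition of at least 50% and at least 75% of replicates reaching 50%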;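 also: plate controls were DMSO neutral control for no effect and GW8510 at 10 µM for full effect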
N-glyco inh: increase of ERlucT glycosylation luciferase signal, primary screen, N-linked glycosylation inhibitor project, D54 ERlucT cells, luminescence, set 2; D54 ERlucT glycosylation luciferase reporter, 24 h; percent of 100 nM tunicamycin response; reporter increase, % at 12.5 µM; hit rate 0.23% among 360,000;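 active = mean luciferase reporter signal, scaled so untreated is 0 and the glycosylation-blocking control 100, at or above a set limit in every replicate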;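 also: luciferase carries N-glycosylation sites so blocking glycosylation raises the light; 0% = median of neutral control wells and 100% = median of 100 nM tunicamycin wells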
Numbers without * were called inactive.

`Cn1cnnc1SCc1cccc(Br)c1` gave ALR inh 2, Mot1-301 SUMO 264*, NSD2 inh 0, CDK5 p35 inh -1 and N-glyco inh -2.
Screening CCN(CC)c1ccc(NC(=O)c2ccco2)cc1 returned ALR inh 3, Mot1-301 SUMO -2, NSD2 inh 0, CDK5 p35 inh -2 and N-glyco inh -12.
`COc1cccc(CNC(=O)CCn2ccc3cc(S(=O)(=O)N4CCCC4)ccc32)c1` gave ALR inh -7, Mot1-301 SUMO 29, Casp6 inh 70*, NSD2 inh -1, CDK5 p35 inh -5 and N-glyco inh 0.
For O=C(O)Cc1ccc(C(=O)c2ccccc2)s1 the results were ALR inh -6, Mot1-301 SUMO 3, NSD2 inh 2, CDK5 p35 inh 1 and N-glyco inh 1.
Screening CC(C)OC(=O)Cn1cnc2ccc(Br)cc2c1=O returned ALR inh 89*, Mot1-301 SUMO 11, NSD2 inh -1, CDK5 p35 inh 0 and N-glyco inh 0.
`C[C@H]1CCCCO[C@@H](CN(C)S(=O)(=O)c2cccs2)[C@@H](C)CN([C@@H](C)CO)C(=O)c2cc(NS(=O)(=O)c3cn(C)cn3)ccc2O1` gave Casp6 inh 1.
For Cc1ccc(-c2cc(C(=O)O)c3sc(N4CCCCC4)nc3n2)cc1 the results were ALR inh 98*, Mot1-301 SUMO -21, NSD2 inh 0, CDK5 p35 inh 0 and N-glyco inh 2.
OCCCCCN=c1cc(-c2ccccc2)oc2ccc(Cl)cc12 was read as ALR inh 0, Mot1-301 SUMO -4, NSD2 inh 3, CDK5 p35 inh 2 and N-glyco inh 51*.
Screening CCOC(=O)C1=C(O)/C(=C/c2ccc(OCC(=O)O)c(OCC)c2)SC1=Nc1ccccc1 returned ALR inh 52, Mot1-301 SUMO -13, Casp6 inh 2, NSD2 inh 19, CDK5 p35 inh -1 and N-glyco inh 2.
C/C(=N\NC(=O)c1ccccc1O)c1ccc(NC(=O)Cc2ccccc2)cc1 was read as ALR inh -5, Mot1-301 SUMO -13, Casp6 inh 36*, NSD2 inh 2, CDK5 p35 inh 0 and N-glyco inh -8.
c1ccc(-c2sc3ccccc3c2-c2ccc(OCCN3CCCC3)cc2)cc1 was read as ALR inh -8, Mot1-301 SUMO 298*, Casp6 inh -6, CDK5 p35 inh -7 and N-glyco inh -2.
Screening ClCC1=Nc2cccc3cccc(c23)N1 returned ALR inh 99* and Mot1-301 SUMO -2.
Screening COC(=O)C[C@@H]1C=C[C@@H](NS(=O)(=O)c2ccccc2F)[C@@H](CO)O1 returned Casp6 inh -2.
For COc1ccc2c3c([nH]c2c1)[C@@H](CO)N(CC1CC1)CC31CN(C(=O)NC2CCCC2)C1 the results were Casp6 inh -4.
`CCOC(=O)c1c(/N=C/c2cc([N+](=O)[O-])ccc2O)sc(C)c1C` gave ALR inh 98*, Mot1-301 SUMO -2, Casp6 inh -5, NSD2 inh 0, CDK5 p35 inh -2 and N-glyco inh 1.
`CC(C)CN1C(=O)c2ccc(C(=O)Nc3ccccc3C(=O)O)cc2C1=O` gave ALR inh 81*, Mot1-301 SUMO 5, Casp6 inh 3, NSD2 inh 0, CDK5 p35 inh 1 and N-glyco inh 4.
`C[C@H]1CN([C@@H](C)CO)C(=O)Cc2cc(NC(=O)Nc3ccccc3)ccc2O[C@H]1CN(C)S(=O)(=O)c1ccc(F)cc1` gave Casp6 inh 1.
